AGP1-GFP MLPCN: modulators of TOR pathway AGP1-GFP in S. cerevisiae; GFP response vs DMSO, % at 10 µM; S. cerevisiae AGP1-GFP multiplex flow cytometry, 3 h; GFP as percent of DMSO wells; AID 2066; 320,000 tested, 0.02% active;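 active = GFP response relative to DMSO above a set limit, near screen average plus 3 SD, cut at about 150% in these data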;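 also: median GFP channel fluorescence of the gated AGP1 strain per well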
CIT2 TOR yeast: modulators of TOR pathway CIT2-GFP in S. cerevisiae. AID 2029. 320,000 tested, 0.065% active. S. cerevisiae CIT2-GFP strain, flow cytometry, 3 h; 100 means same as DMSO wells. GFP response vs DMSO, % at 10 µM;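 active = GFP response relative to DMSO above a set limit, near the screen mean plus 3 SD, cut at about 150% in these data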;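 also: ratio of well median GFP fluorescence to mean of DMSO wells on the plate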
RPL19A TOR yeast: yeast TOR pathway RPL19A-GFP modulation. S. cerevisiae RPL19A-GFP strain, flow cytometry, 3 h; hits give low values. percent response vs DMSO, % at 10 µM. 330,000 tested, 0.3% active. AID 2025;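 active = percent response vs DMSO below 50%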;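 also: median channel GFP fluorescence of the barcoded RPL19A-GFP strain; ratio of sample median GFP to plate DMSO average so 100% = DMSO; lower means less RPL19A-GFP as with rapamycin TOR inhibition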
Myeloid diff 2: compounds promoting myeloid differentiation. ER-HoxA9 myeloid progenitors, lysozyme-GFP differentiation, flow cytometry. calls only at 10 µM. 360,000 tested, 1% active;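 active = normalized GFP-positive differentiation at or above the plate's own cutoff, the solvent-only control mean plus 3 SD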;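 also: cells exposed to compound for four days before flow analysis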
LAP4-GFP MLPCN: yeast TOR pathway LAP4-GFP modulation. S. cerevisiae LAP4-GFP multiplex, flow cytometry GFP, 3 h; median GFP as percent of DMSO wells. GFP response vs DMSO, % at 10 µM. 320,000 tested, 0.34% active. AID 2023;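 active = GFP response vs DMSO above a set limit, about the screen mean plus 3 SD, cut at about 150% in these data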
MEP2 TOR yeast: yeast TOR pathway MEP2-GFP modulation; S. cerevisiae MEP2-GFP strain, flow cytometry GFP, 3 h; 100% = DMSO control level; GFP response vs DMSO, % at 10 µM; 330,000 tested, 0.51% active;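 active = GFP response versus DMSO above a set limit, roughly screen mean plus 3 SD, cut at about 180% in these data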;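 also: median GFP fluorescence of the barcode-gated MEP2-GFP cells per well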
LAP4 cherry2: reconfirmed LAP4-GFP TOR pathway modulator in yeast; 590 tested, 20% active; S. cerevisiae LAP4-GFP strain, flow cytometry GFP, 3 h; GFP response vs DMSO, % at 10 µM; shares compounds with LAP4-GFP MLPCN;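 active = GFP signal as percent of the solvent control above about 150%, meaning raised reporter expression, limit read from the data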;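 also: ratio of well median GFP fluorescence to plate DMSO mean so 100% = DMSO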
MEP2 cherry2: second confirmation of modulators of TOR reporter MEP2-GFP in yeast | GFP response vs DMSO, % at 10 µM | shares compounds with LAP4-GFP MLPCN | 590 tested, 10% active | AID 2622 | S. cerevisiae MEP2-GFP strain, flow cytometry GFP, 3 h;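 active = GFP signal above 150% of the solvent control wells, that is a rise of more than half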;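 also: median channel GFP fluorescence of all gated yeast cells per well; ratio of median GFP to plate DMSO average so 100% = DMSO level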
RPL19A-GFP pick2: reconfirmed modulator of RPL19A-GFP TOR reporter in yeast | shares compounds with LAP4-GFP MLPCN | S. cerevisiae RPL19A-GFP strain, flow cytometry GFP, 3 h; hits give low values; 100% means same as DMSO wells | GFP response vs DMSO, % at 10 µM | 590 tested, 3% active;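 active = under 65% GFP response relative to DMSO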;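 also: median GFP channel fluorescence per well over the all cells gate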
CIT2-GFP pick2: yeast CIT2-GFP TOR reporter modulation, second cherry pick | GFP response vs DMSO, % at 10 µM | AID 2624 | 590 tested, 8% active | shares compounds with LAP4-GFP MLPCN | S. cerevisiae CIT2-GFP strain, flow cytometry GFP, 3 h; DMSO control wells read 100%;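 active = GFP response vs DMSO above about 150%, limit read from the data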;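 also: median green fluorescence per well over all gated yeast cells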
AGP1-GFP pick2: yeast AGP1-GFP TOR reporter modulation, second cherry pick. shares compounds with LAP4-GFP MLPCN. S. cerevisiae AGP1-GFP strain, flow cytometry GFP, 3 h. percent response vs DMSO, % at 10 µM. 590 tested, under 10 active;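 active = over 150 percent of DMSO response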;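 also: median GFP channel fluorescence over all cells without mother daughter split; sample median GFP divided by mean DMSO control so 100% equals DMSO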
s288c autofluor: yeast s288c autofluorescence artifact, counter-screen; 610 tested, under 10 active; shares compounds with LAP4-GFP MLPCN; fluorescence change (kMESF span) at 33 µM; S. cerevisiae s288c, 520 nm autofluorescence, flow cytometry, 3 h; hits give high values; zero means same as solvent-only cells;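 active = fluorescence span over the dose series, or activity score, above about 33, limit read from the data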
s288c autofl DR: yeast s288c autofluorescence artifact in dose response; shares compounds with LAP4-GFP MLPCN; S. cerevisiae s288c parental, compound autofluorescence, flow cytometry, 3 h; fluorescence change (span) at 33 µM; 110 tested, under 10 active; AID 488829;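 active = fluorescence change span, or the activity score built from it, above 25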
TORC1 bypass: stops wildtype yeast growth while TORC1 bypass cells still grow | AID 504456 | shares compounds with LAP4-GFP MLPCN | S. cerevisiae BY4741 spot growth rating, 48-72 h; hits give low values | growth rating (0-3) at 30 µM | 120 tested, under 10 active;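 active = growth rating at most 1 for wild type yeast while the TORC1 bypass strain still grows fully, rated 3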
* = called active by the depositor; [ ] = remark or other dose. Sampled rows, rich in hits. Any-hit rate of the full collection: about 1.8%.

Results for O=S1(=O)C=C(Sc2nc3ccccc3s2)c2ccccc21 ?
AGP1-GFP MLPCN: 90.0; CIT2 TOR yeast: 86.8; RPL19A TOR yeast: 91.7; LAP4-GFP MLPCN: 172.1*; MEP2 TOR yeast: 91.2; LAP4 cherry2: 175.0*; MEP2 cherry2: 106.5; RPL19A-GFP pick2: 103.8; CIT2-GFP pick2: 141.4; AGP1-GFP pick2: 94.3; s288c autofluor: 0.2

What do the screens show for `O=C(Nc1cccc(N=Cc2cc(Br)cc(Br)c2O)c1)c1ccco1`?
AGP1-GFP MLPCN: 86.1; CIT2 TOR yeast: 85.0; RPL19A TOR yeast: 71.2; Myeloid diff 2: inactive; LAP4-GFP MLPCN: 189.9*; MEP2 TOR yeast: 96.2; LAP4 cherry2: 146.3; MEP2 cherry2: 127.5; RPL19A-GFP pick2: 71.3; CIT2-GFP pick2: 116.8; AGP1-GFP pick2: 98.6

What do the screens show for `COC(=O)c1ccc(C2c3[nH]c4ccccc4c3C[C@H]3C(=O)N(C)CC(=O)N23)cc1` (stereo partly specified)?
AGP1-GFP MLPCN: 96.6; CIT2 TOR yeast: 109.6; RPL19A TOR yeast: 101.7; Myeloid diff 2: inactive; LAP4-GFP MLPCN: 95.5; MEP2 TOR yeast: 104.6

How did Nc1ccc(S(=O)(=O)c2ccccc2)nc1 do in these assays?
AGP1-GFP MLPCN: 104.7; CIT2 TOR yeast: 100.0; RPL19A TOR yeast: 102.9; Myeloid diff 2: inactive; LAP4-GFP MLPCN: 91.3; MEP2 TOR yeast: 103.2

What do the screens show for `C/C=C/c1ccc(OCC(=O)Nc2cc(C(F)(F)F)ccc2N2CCOCC2)c(OC)c1`?
AGP1-GFP MLPCN: 94.8; CIT2 TOR yeast: 99.3; RPL19A TOR yeast: 101.1; Myeloid diff 2: inactive; LAP4-GFP MLPCN: 88.8; MEP2 TOR yeast: 89.4

Results for Cc1ccc(S(=O)(=O)c2ccc([N+](=O)[O-])cn2)cc1 ?
AGP1-GFP MLPCN: 94.9; CIT2 TOR yeast: 83.7; RPL19A TOR yeast: 76.8; Myeloid diff 2: inconclusive; LAP4-GFP MLPCN: 145.8; MEP2 TOR yeast: 100.5; s288c autofluor: 0.92; s288c autofl DR: 0.57; TORC1 bypass: 3

How did Cc1ccc(S(=O)(=O)Cc2cc(F)c([N+](=O)[O-])cc2[N+](=O)[O-])cc1 do in these assays?
AGP1-GFP MLPCN: 51.0; CIT2 TOR yeast: 82.5; RPL19A TOR yeast: 92.0; Myeloid diff 2: inconclusive; LAP4-GFP MLPCN: 172.4*; MEP2 TOR yeast: 120.9; s288c autofluor: 23.4

How did COc1ccc2nc(C(F)(F)C(F)(F)F)c(C#N)c(N)c2c1 do in these assays?
AGP1-GFP MLPCN: 96.8; CIT2 TOR yeast: 95.8; RPL19A TOR yeast: 96.4; Myeloid diff 2: inactive; LAP4-GFP MLPCN: 100.1; MEP2 TOR yeast: 96.3

Results for O=C(NNC(=O)c1ccco1)c1cccc(Br)c1 ?
AGP1-GFP MLPCN: 101.0; CIT2 TOR yeast: 110.0; RPL19A TOR yeast: 106.2; Myeloid diff 2: inactive; LAP4-GFP MLPCN: 86.4; MEP2 TOR yeast: 102.9

Results for O=C(/C=C/c1ccnc2ccccc12)c1cccs1 ?
AGP1-GFP MLPCN: 112.4; CIT2 TOR yeast: 79.7; RPL19A TOR yeast: 98.9; Myeloid diff 2: inactive; LAP4-GFP MLPCN: 172.4*; MEP2 TOR yeast: 100.3; s288c autofluor: 0

Results for CCn1ncc(Br)c1C(=O)Nc1sc2c(c1C(N)=O)CCC2 ?
AGP1-GFP MLPCN: 87.5; CIT2 TOR yeast: 85.7; RPL19A TOR yeast: 113.9; Myeloid diff 2: inactive; LAP4-GFP MLPCN: 86.1; MEP2 TOR yeast: 91.7

What do the screens show for `CCOC(=O)C1=CCN(S(=O)(=O)c2ccc(C)cc2)C1c1ccc(Cl)c(Cl)c1` (stereo unspecified)?
Myeloid diff 2: inactive

How did CCOC(=O)C1C(c2ccccc2O)NC(=O)NC1(O)C(F)(F)F (stereo unspecified) do in these assays?
AGP1-GFP MLPCN: 108.3; CIT2 TOR yeast: 104.0; RPL19A TOR yeast: 102.8; Myeloid diff 2: inactive; LAP4-GFP MLPCN: 97.2; MEP2 TOR yeast: 97.4

How did O=C(/C=C/c1cc(Br)ccc1O)c1ccco1 do in these assays?
AGP1-GFP MLPCN: 87.7; CIT2 TOR yeast: 70.0; RPL19A TOR yeast: 76.6; LAP4-GFP MLPCN: 196.4*; MEP2 TOR yeast: 87.1; s288c autofluor: -0.1

How did O=C(O)c1ccc(NCc2cccc(Br)c2)cc1 do in these assays?
AGP1-GFP MLPCN: 75.5; CIT2 TOR yeast: 70.4; RPL19A TOR yeast: 88.1; Myeloid diff 2: inactive; LAP4-GFP MLPCN: 158.7*; MEP2 TOR yeast: 87.5; LAP4 cherry2: 116.3; MEP2 cherry2: 103.2; RPL19A-GFP pick2: 97.9; CIT2-GFP pick2: 108.6; AGP1-GFP pick2: 87.3

How did CCOc1c(Br)cc(/C=C(\C#N)C(=O)NC2CC2)cc1OC do in these assays?
AGP1-GFP MLPCN: 112.2; CIT2 TOR yeast: 95.0; RPL19A TOR yeast: 109.5; Myeloid diff 2: inactive; LAP4-GFP MLPCN: 153.7*[may fluoresce green]; MEP2 TOR yeast: 105.3; LAP4 cherry2: 122.2; MEP2 cherry2: 115.3; RPL19A-GFP pick2: 92.0; CIT2-GFP pick2: 97.3; AGP1-GFP pick2: 94.8

Results for Nc1cc2c(cc1N)-c1ccccc1C2 ?
Myeloid diff 2: active

Source: PubChem BioAssay (NMMLSC)
